# Experimental data taken from PubChem BioAssay AID624297 (National Center for Advancing Translational Sciences (NCATS), 2012).
# The campaign covered roughly 340,000 compounds. About 6,200 (1.8%) were called active. Where a call stands in place of a potency, no number is given. Inconclusive results (about 10%) are left out. Calls follow the shape of the dose curve; as a rule, active = well fitted activation curve with a large enough effect; inconclusive = small, poorly fitted or top-dose-only effect; inactive = no such curve, though single readings can be large or run the other way. The sample as a whole holds a higher share of actives than the screen did.
# Assay: A quantitative high throughput screen for small molecules that induce DNA re-replication in SW480 colon adenocarcinoma cells. Also: nearly all actives have a fitted effect of over 55% in size.
# Conditions: Hoechst DNA content imaging, 48 h; series mostly up to 46.1 µM
# Outline: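 DNA re-replication was detected as more nuclei of elevated Hoechst intensity after 48 hr exposure to compound (23 nL pinned per well of 250 cells).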
# Potency is read from the fitted curve at half-maximal effect.
SMILES,Potency,re-replication activation
Cc1cccn2c(=O)c3cc(C#N)c(=O)n(CCCN4CCOCC4)c3nc12,inactive,–
Cc1cc(C(=O)Nc2c(C)n(C)n(-c3ccccc3)c2=O)cs1,inactive,–
Cc1ccc(CNC(=O)COC(=O)C2CCC2)cc1,inactive,–
CCCn1nc(NS(=O)(=O)c2ccccc2)c2cc3cc(C)ccc3nc21,inactive,–
COc1cc2cc(C(=O)N/N=C/c3cccc(OC)c3OC)[nH]c2cc1OC,inactive,–
CN1C(=O)c2ccc(NC(=O)c3c(F)c(F)c(F)c(F)c3F)cc2C1=O,inactive,–
CN(C)C(=O)CCc1ccc2c3c([nH]c2c1)[C@]1(C)[C@@H](C(=O)N2CCOCC2)C[C@H](CC(=O)NCCc2ccccn2)C(=O)N1CC3,inactive,–
COc1ccccc1-c1cc(C(=O)NCCCn2ccnc2)no1,inactive,–
O=C(COC(=O)COc1cc(Cl)c(Cl)cc1Cl)NC1CC1,inactive,–
CCc1ccc(C(=O)C(C)OC(=O)CN2C(=O)NC3(CCCC3)C2=O)cc1 (stereo not given),3.26 µM (active),–
COc1cccc(/C=N/NC(=O)c2[nH]nc3c2CCc2ccccc2-3)c1O,3.26 µM (active),–
CC(=O)OCC(=O)C1(O)CCC2C3CC(C)C4=CC(=O)CCC4(C)C3C(O)CC21C (stereo not given),inactive,–
C[C@H]1CN([C@@H](C)CO)C(=O)Cc2cc(NS(C)(=O)=O)ccc2O[C@@H]1CN(C)CC1CC1,inactive,–
Cc1cc(N/N=C\c2ccc(Br)cc2)nc(-n2nc(C)cc2C)n1,8.2 µM (active),–
CC[C@]12c3[nH]c4ccc(Cl)cc4c3CCN1C(=O)[C@@H](CC(=O)NCCN1CCOCC1)C[C@@H]2C(=O)N1CCN(C(=O)C2CC2)CC1,inactive,–
Cc1noc(C)c1NC(=O)Nc1ccc2c(c1)C(=O)N([C@H](C)CO)C[C@H](C)[C@@H](CN(C)C(=O)Nc1ccc(C(F)(F)F)cc1)O2,inactive,–
Cc1[nH]c(=O)c(C(=O)/C=C/c2ccccc2)c2c1CCCC2,20.6 µM (active),–
COC(=O)c1cc(N2CCNCC2)nc2ccccc12,10.3 µM (active),–
COc1ccc(C(=O)Nc2ccc(C3(C#N)CCCC3)cc2)cc1OC,inactive,–
Cc1ccc(CC(=O)Nc2ccc(S(=O)(=O)N3CCOCC3)cc2)cc1C,inactive,–
COc1ccc(CCNC(=O)C(=O)NCC2CCCN2S(=O)(=O)c2cccs2)cc1OC (stereo not given),inactive,–
COc1ccc(C2=NOC(C(=O)NCc3ccco3)C2)cc1OC (stereo not given),13 µM (active),–

SMILES,Potency,re-replication activation
O=C(CSc1cccc2cccnc12)N/N=C/c1cccnc1,7.31 µM (active),–
O=C(CN1C(=O)NC2(CCCC2)C1=O)OCCOc1ccc(F)cc1,inactive,–
CCO[C@H]1OC(C(=O)NCc2ccccc2)=C[C@@H](c2coc3ccccc3c2=O)[C@@H]1CCCO,inactive,–
Cc1ccc(OCC(=O)Nc2ccc(N3CCN(C(=O)c4ccco4)CC3)cc2)c(C)c1,inactive,–
CC[C@]12c3[nH]c4cc(CCC(=O)N(C)C)ccc4c3CCN1C(=O)[C@@H](CC(=O)NCCCN(C)C)C[C@@H]2C(=O)N1CCN(C(=O)c2ccco2)CC1,inactive,–
CCOC(=O)C1=C(c2ccccc2)NC(=S)NC1c1ccc(Cl)cc1 (stereo not given),inactive,–
COc1ccc(C(=O)N2CC3(C)CC2CC(C)(C)C3)cc1OC (stereo not given),inactive,–
CN(CCc1ccccc1)C(=O)c1cccc(NC(=O)Cc2cccc(NC(=O)C3CCCN(C(=O)CCc4ccccc4)C3)c2)c1 (stereo not given),inactive,–
CCCOc1ccc(Cn2ccnc2)cc1[N+](=O)[O-],inactive,–
CC1(C)CC(=O)C(CC(=O)N2CCC(Cc3ccccc3)CC2)C(=O)C1,inactive,–
O=C(COc1ccc(Cl)cc1)NCCC1=CCCCC1,inactive,–
Cc1csc(NC(=O)c2ccc(-c3ccc(Cl)cc3Cl)o2)n1,13 µM (active),–
C=CCSc1nc2c(c(=O)[nH]c(=O)n2C)n1Cc1ccccc1,1.64 µM (active),–
CC[C@]1(C(=O)OC)[C@H]2C(=O)N(Cc3ccccc3)C(=O)[C@H]2[C@H]2CN=C(SCc3ccc(C#N)cc3)N21,–,-4.58% [at 9.22 µM] (inactive)
COC(=O)c1c(NC(=O)C2CC(C)=C(C)CC2C(=O)O)sc2c1CCCCC2 (stereo not given),inactive,–
Cc1csc(=O)n1CC(=O)Nc1ccc(S(C)(=O)=O)cc1,inactive,–
CN1CN(C)c2ccc([N+](=O)[O-])c3cccc1c23,inactive,–
Oc1ccc(Br)cc1/C=N/Nc1ccccn1,9.2 µM (active),–
O=C(Nc1cccc(Br)c1)C1CC(=O)N(C2CCCC2)C1 (stereo not given),inactive,–
Cc1cccc2cc3c(N)c(C(=O)N4CCCc5ccccc54)sc3nc12,5.17 µM (active),–
Cc1ccc(NC(=O)CC(=O)Nc2ccc(C)cc2)cc1,inactive,–
c1ccc(-c2cc3c(NCC4COc5ccccc5O4)ncnc3s2)cc1 (stereo not given),18.4 µM (active),–

SMILES,Potency,re-replication activation
CC1CCCN(C(=O)Cn2c(=O)oc3cc(S(=O)(=O)N4CCCCC4C)ccc32)C1 (stereo not given),inactive,–
COc1ccc(Cn2cc(CN3CCS(=O)(=O)N(Cc4ccc(-c5cccc(Cl)c5)cc4)C(C)C3=O)nn2)cc1 (stereo not given),inactive,–
COc1cc(C(=O)NC2CCN(Cc3ccccc3)CC2)cc(Cl)c1OC(C)C,18.4 µM (active),–
Cc1cc(C(=O)N/N=C/c2cc([N+](=O)[O-])cc(C)c2O)n[nH]1,inactive,–
O=C1CC(c2ccccc2)C(c2ccccc2)=NN1 (stereo not given),inactive,–
COc1ccc2c(c1)c(=Cc1ccc(N(C)C)cc1)c1cc(-c3ccccc3)[n+](C)n12,inactive,–
O=[N+]([O-])c1cccc2ncccc12,inactive,–
CC(=O)Nc1ccc(NC(=O)COC(=O)C2CCC(C(C)(C)C)CC2)cc1 (stereo not given),inactive,–
CC(NC(=O)C(=O)N/N=C/c1ccc(Cl)cc1)c1ccccc1 (stereo not given),inactive,–
C[C@]12CCC(=O)C=C1C=CC1C2CC[C@@]2(C)C1CC[C@@]21CCC(=O)O1 (stereo not given in full),inactive,–
CN1C=CC=C/C1=C1\SC(=S)N(Cc2ccccc2)C1=O,23.1 µM (active),–
CC1CCCN(C(=O)CN2C(=O)c3ccccc3S2(=O)=O)C1 (stereo not given),inactive,–
NC(=O)C1CCN(C(=O)c2cc(S(=O)(=O)N3CCN(c4ccccc4)CC3)ccc2Cl)CC1,inactive,–
Cc1cnc(NC(=O)CSc2nnc(-c3ccc(Cl)cc3Cl)n2N)s1,inactive,–
Cc1nnc(N/N=C/C2CC=CCC2)[nH]c1=O (stereo not given),inactive,–
CC1CN(C(=O)c2ccc([N+](=O)[O-])s2)CC(C)O1 (stereo not given),inactive,–
c1ccc(-n2nnnc2N2CCOCC2)cc1,inactive,–
CC(NC(=O)c1ccccc1F)c1cccc2ccccc12 (stereo not given),inactive,–
CCS(=O)(=O)Nc1ccc(C2=NN(S(=O)(=O)c3ccc(F)cc3)C(c3ccco3)C2)cc1 (stereo not given),inactive,–
O=C(NNC(=O)C1CCCC1)c1ccc(F)cc1,inactive,–
CCCCN1C(=O)/C(=C2/C=CC=CN2C)SC1=S,inactive,–
